# Source: PubChem BioAssay
# Compounds with a hit are over-represented: about 5.5% of the library has one in this group of screens.
# Sfp inh: inhibitors of Bacillus subtilis Sfp phosphopantetheinyl transferase; Q9F4F7; hit rate 3.5% among 310,000; Potency, µM, inactives show largest response in the series, negative = inhibition, actives largely listed as inhibitors; Biochemical Sfp PPTase activity, qHTS;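 note: the enzyme is Sfp with the accession as filed and its product quenches rhodamine fluorescence; potency is the fitted concentration of half-maximal effect; 0% = enzyme reaction without inhibitor and -100% = no enzyme wells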
#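 Buffer: 50 mM Hepes-Na pH 7.6, 10 mM MgCl2, 0.01% Nonidet P-40, 0.01% BSA. Enzyme 15 nM, pre-exposed to compound 15 min; substrates then added and fluorescence change tracked over 30 min.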
# ELG1 DNA repair: inhibitors of ELG1-dependent DNA repair in HEK293T cells | HEK293T ELG1-luciferase reporter, luminescence, 16 h; DNA damage induced by 5-fluorouridine | Potency, µM (top dose mostly 46.1 µM), for inactives: top-dose activity change, negative = inhibition, usual class: inhibitors | hit rate 2.3% among 330,000; note: potency is the fitted concentration of half-maximal effect; nearly all actives have a fitted effect of over 55% in size
#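 Quantitative HTS, concentration-response format. 2,000 cells/well co-treated with 5-fluorouridine and compound, 16 hr in 5% CO2 at 37 °C; ONE-Glo luminescence read after 30 min.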
# Giardia killer: Giardia lamblia killing | Giardia lamblia trophozoite viability | activity change, % at 7.66 µM, hits read low | hit rate 0.15% among 340,000; in the data active = activity change below about -80%; inconclusive = between about -30% and that limit;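 note: parasites exposed to compound for two days anaerobically before the ATP read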
#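 Each well holds 100 Giardia trophozoites and compound. After two days (48 hrs) at 37 deg C in anaerobic conditions, ATP is quantified by luminescence.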
# Coupling enz: coupling enzyme interference in Giardia aldolase counter-screen; coupling enzyme system counterscreen, AmpLite Red fluorescence; activity change, negative = inhibition, % at 58.2 µM, hits read low; hit rate 0.67% among 290,000; AID 2472; in the data active = activity change below about -30%
#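 Coupling enzymes only (glyceraldehyde-3-phosphate) + compound, at 57.5 uM final, 10 min RT; add substrate/coupling/AmpLite Red mix, 20 min RT; fluorescence ex 525/em 598 nm. Actives flag coupling-system interference.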
# * hit, by the source's call; ? = inconclusive; . = no result shown; ! = repeats disagree. Unless noted, calls come from the whole dose curve; as a rule, active = well fitted curve in the direction sought with a large enough effect; inconclusive = small, poorly fitted or top-dose-only effect, or another doubt; inactive = no such curve, though single readings can be large; an effect the other way counts as inactive or inconclusive. Unless noted, % is set by controls: 0 for no effect and ±100 for the full control effect.
SMILES,Sfp inh,ELG1 DNA repair,Giardia killer,Coupling enz
N#CC1=C2SCC(O)(c3ccccc3)N2C(=O)CC1c1ccccc1F (stereo not given),50µM*,-8%,8,-8
CCCCC[C@H](O)/C=C/C=C\C/C=C\C=C\[C@@H](O)CCCC(=O)O,10%,.,.,4
O=C(COc1ccccc1)Nc1ccccc1C(=O)NC1CC1,.,0%,-1,.
CC(=O)c1ccc(N2CCN(C(=O)C3CCC3)CC2)cc1,89µM*,?,-7,4
COc1ccc(-c2cc(C(F)(F)F)nc(-n3cc(Cl)cn3)n2)cc1,?,23µM*,-15,2
COc1ccc(-c2[nH]c(-c3cc(OC)c4c(c3)OCO4)nc2-c2ccccc2)cc1,26%,21µM*,8,-2
O=[N+]([O-])c1ccc(CSc2ncnc3c2ncn3C2OC(CO)C(O)C2O)cc1 (stereo not given),6%,.,.,.
C=CCNc1nc(N)c([N+](=O)[O-])c(Nc2ccccc2OC)n1,16%,-7%,-18,1
O=C(CN1C(=O)c2ccccc2S1(=O)=O)c1ccc(OC(F)F)cc1,-11%,12µM*,-7,-1
CC1CC1C(=O)Nc1nc(-c2ccccn2)cs1 (stereo not given),25µM*,-16%,-4,-1
CCC(C)(C)n1nnnc1C(c1ccc2ncccc2c1)N1CCN(c2nc3ccccc3s2)CC1 (stereo not given),-14%,?,5,-2
CCOC(=O)c1c(CSc2ccc(C)cc2)n(C)c2cc(Br)c(O)c(CN(C)C)c12,56µM*,?,9,-1
Cc1ccc(NC2=C(Cl)C(=O)c3ccccc3C2=O)cc1,16%,?,-4,-22
COc1cc(NC(=O)COC(=O)c2[nH]c(C)c(C(C)=O)c2C)cc(OC)c1,.,7.3µM*,-11,.
COc1ccc(CCNC(=O)C(=O)NCC2OCCN2S(=O)(=O)c2ccc3c(c2)OCCO3)cc1OC (stereo not given),7%,12µM*,2,.
CC(C)(C)C(=O)Nc1ccc(C(=O)N/N=C/c2ccccc2OC(=O)c2ccc(Cl)cc2)cc1,-5%,18µM*,-21,1
O=C(/C=C/c1ccc([N+](=O)[O-])cc1)Nc1ncc([N+](=O)[O-])s1,40µM*,?,-82*,8
c1ccc(Nc2nc(N3CCCC3)nc(N3CCOCC3)n2)cc1,.,.,-12,.
CCCCCCCCCCCCCCCC[n+]1ccc(/C=N/O)cc1,32µM*,?,-29,6
O=C(N/N=C/c1c(O)ccc2ccccc12)Nc1ccccc1,.,.,-3,.
Cc1ccc(S(=O)(=O)NC2CC(C)(C)N(O)C(C)(C)C2)cc1,.,-1%,5,.
COc1ccc2[nH]c(=O)c(CN(Cc3cccnc3)Cc3nnnn3CC3CCCO3)cc2c1 (stereo not given),79µM*,-3%,6,-7
O=C1NC(=S)SC1=C1CCCCCC1,35µM*,5%,8,17
COc1ccc(N2CCCn3c2nc2c3c(=O)n(Cc3ccccc3F)c(=O)n2C)cc1,5%,-1%,.,0
NC(=O)c1c(NC(=S)Nc2ccc(F)cc2)sc2c1CCCC2,22µM*,7%,0,2
SMILES,Sfp inh,ELG1 DNA repair,Giardia killer,Coupling enz
CCOC(=O)c1c(-c2ccc(C)o2)csc1NC(=O)CN1CCC(C(N)=O)CC1,32µM*,-25%,35,-12
COc1ccc(S(=O)(=O)Nc2ccncc2)c(C)c1C,89µM*,12%,-4,2
COC(=O)c1ccccc1C(=O)N(c1ccccc1)c1ccccc1,.,.,2,.
CC(=O)c1ccc(-c2ccc(C(=O)NC3CC(C)(C)NC(C)(C)C3)o2)cc1,.,?,0,.
Cc1cc2c(c(C)c1CCO)C(=O)[C@H](C)C2,.,20%,25,.
Cc1ccc(NC(=O)Cn2ncc(Cl)c(Cl)c2=O)cc1S(=O)(=O)N1CCCCC1,.,15µM*,7,.
CC(=O)C1=NN(c2ccccc2)C(c2cccs2)N1c1ccc(N(C)C)cc1 (stereo not given),9%,16µM*,-7,-2
CCOc1ccc(C(=O)NN2CCOCC2)cc1,-2%,7%,-12,1
Cc1ccc(NC(CC(=O)c2ccccc2)C(=O)O)cc1Cl (stereo not given),?,?,-29,-5
O=C(OCC(O)COc1ccccc1)c1ccc([N+](=O)[O-])cc1 (stereo not given),12%,-16%,11,0
C[C@@H]1NC(=O)C/C=C\[C@@H](C)[C@@H]2C=C[C@H](O)[C@@H](COC(=O)[C@H](C)NC(=O)C/C=C\[C@@H](C)[C@@H]3C=C[C@H](O)[C@@H](COC1=O)O3)O2,-10%,.,.,2
Cc1cc(=S)c2cccc(C)c2[nH]1,35µM*,-1%,-2,1
COc1ccc(-c2cn(-c3ccc(OC)cc3)c3[n+]2-c2ccccc2CC3)cc1,0%,9.2µM*,19,4
O=C(COc1ccc2c3c(c(=O)oc2c1)CCC3)Nc1ccccn1,0%,?,0,.
Cc1cc(C)nc(/N=c2/ssnc2Cl)c1,20µM*,?,-11,3
CC(C)(C)NC(=O)C(=O)NCc1ccccn1,12%,8%,-5,1
COc1ccc2[nH]c(=O)c(CN(Cc3cccs3)C(=S)NCC3CCCO3)cc2c1 (stereo not given),-9%,23µM*,-12,2
COc1cc(C(=O)O)nc2ccccc12,63µM*,-10%,19,0
CCC(CC)c1nnc(NC(=O)c2nc3nc(C)cc(C)n3n2)s1,56µM*,1%,4,13
Cc1ccc(/C=N\NC(=O)c2csnn2)cc1,10µM*,?,41,1
CC(=O)N(c1ccc2oc(=O)sc2c1)S(=O)(=O)c1ccc(C(=O)O)cc1,56µM*,8%,7,4
CCOC(=O)C1=C(c2ccccc2)N=c2s/c(=C\c3cccc(O)c3)c(=O)n2C1c1cccs1 (stereo not given),30%,-1%,-6,0
COc1cc(/C=N/NC(=O)c2nc(-c3ccccc3)n(-c3ccccc3)n2)ccc1O,-3%,?,-17,2
Nc1ncn(C2C[C@H](O)[C@@H](CO)O2)c(=O)n1 (stereo not given in full),15%,.,.,.
NS(=O)(=O)c1ccc(NC(=S)NC2CCCC2)cc1,10µM*,-2%,0,0
SMILES,Sfp inh,ELG1 DNA repair,Giardia killer,Coupling enz
COc1ccc(NC(=O)N2CC[C@@]3(CCCN(C(=O)c4csnn4)C3)C2)cc1,15%,.,.,2
CCOC(=O)c1c(NC(=S)NCC2CCCO2)sc(C)c1C (stereo not given),22µM*,5%,4,0
CCC(=O)N(C1=C(NC(C)C)C(=O)c2ccccc2C1=O)C(C)C,-13%,?,-3,-34*
Cc1ccc2nc3c(cc(C(N)=S)c(=N)n3CCCOC(C)C)c(=O)n2c1,45µM*,?,-13,-7
C=CCn1cc(/C=C/c2cc[n+](C)cc2)c2ccccc21,-11%,?,15,-20
COc1ccc(NC(=O)c2oc3ccccc3c2NC(=O)c2ccco2)c(OC)c1,25µM*,?,3,0
O=S(=O)(c1ccc(SCc2cccc(Cl)c2)nc1)N1CCCC1,.,3%,-9,.
